Assay results: PubChem BioAssay (NCATS)
Records with an inconclusive call do not appear. Where a call stands in place of a potency, no number is given. Active and inactive are the calls of the source. Calls come from the whole dose curve; as a rule, active = well fitted cell-killing curve with a large enough effect; inconclusive = small, poorly fitted or top-dose-only effect, or effect the other way; inactive = flat fitted curve, though single readings scatter.

The molecules below were run on CAOV3 (assay: Primary qHTS to identify gynecologic anti-cancer compounds using libraries of approved drugs and bioactive compounds (AID 1345084; note: nearly all actives have a fitted effect of over 55% in size)). Conditions: Gynecologic cancer cell panel viability, ATPlite luminescence, 48 h; series mostly up to 57.5 µM.
Summary of the method: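 Five-point cytotoxicity, 48 h drug exposure at 37 C, 5% CO2, on cells seeded 16 h beforehand. ATP content read by ATPlite luminescence.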
With `COC(=O)C1=COC(OC2OC(CO)C(O)C(O)C2O)C2C(COC(=O)/C=C/c3ccc(O)c(O)c3)C(O)C(O)C12` (configuration not stated) the Potency was “inactive”. With `O=C(OC[C@H]1O[C@H](O[C@]2(CO)O[C@H](CO)[C@@H](O)[C@@H]2O)[C@H](O)[C@@H](O)[C@@H]1O)c1ccc(O)cc1` the Potency was “inactive”. For `C=CC(C)(O)C1CC2C3(C)CCCC(C)(C)C3C(O)C(O)C2(C)O1` (configuration not stated), the Potency was “inactive”. In the case of `CC1CC(=O)[C@]2(O)C(C(=O)OCCc3ccc(O)c(O)c3)=CO[C@@H](O[C@@H]3O[C@H](CO)[C@@H](O)[C@H](O)[C@H]3O)[C@H]12` (some centres not stated), the Potency is reported as “inactive”. In the case of `COc1cc(O)cc2c1C(=O)OC(C)CCCCCCC2` (configuration not stated), the Potency is reported as “inactive”. `C=C(C)[C@H]1CC[C@]2(C(=O)O)CC[C@]3(C)C(CCC4[C@@]5(C)CCC(=O)C(C)(C)C5CC[C@]43C)C12` (some centres not stated) was tested, and the Potency was “inactive”. In the case of `OCC1OC(Oc2cc(O)cc(/C=C/c3ccc(OC4OC(CO)C(O)C(O)C4O)cc3O)c2)C(O)C(O)C1O` (configuration not stated), the Potency is reported as “inactive”. With `CC(C)[C@](O)(c1ccc2cc(OC(F)F)c(OC(F)F)cc2c1)c1cn[nH]n1` the Potency was “inactive”. For `C/C=C1/[C@H](O[C@@H]2O[C@H](CO)[C@@H](O)[C@H](O)[C@H]2O)OC=C(C(=O)OC)[C@H]1CC(=O)OCCc1ccc(OC(=O)C[C@@H]2C(C(=O)OC)=CO[C@@H](O[C@@H]3O[C@H](CO)[C@@H](O)[C@H](O)[C@H]3O)/C2=C/C)cc1`, the activity change, negative = cytotoxicity was 14% [at 11.6 µM] (inactive). `C/C(=C/CO)CC[C@H]1[C@]2(C)C[C@H](O)CC(C)(C)[C@H]2CC[C@]1(C)O` was tested, and the Potency was “inactive”. For `C[C@@H]1O[C@@H](O[C@@H]2\C=C/C=C\C=C/C=C\C[C@H](C)OC(=O)/C=C\[C@H]3O[C@@H]3C[C@H](O)C[C@]3(O)C[C@@H](O)[C@@H](C(=O)O)[C@H](C2)O3)[C@H](O)[C@H](N)[C@@H]1O`, the Potency was “inactive”. In the case of `COc1cc(C)c(C(=O)O[C@@H]2[C@H](O)[C@@H](CO)O[C@H]2n2ccc(=O)[nH]c2=O)c(OC)c1`, the Potency is reported as “inactive”. With `C=C(CCO)C(=O)OCC1OCC(OC(=O)C(=C)CCO[C@@H]2O[C@H](CO)[C@@H](O)[C@H](O)[C@H]2O)C(O)C1O` (some centres not stated) the Potency was “inactive”. With `COc1ccc(/C=C/C(=O)N2CCCC2)cc1` the Potency was “inactive”. For `C[C@@H]1O[C@@H](OC[C@H]2O[C@@H](OCc3ccccc3)[C@H](O)[C@@H](O)[C@@H]2O)[C@H](O)[C@H](O)[C@H]1O`, the Potency was “inactive”. `CC(=O)O[C@@H]1C=C2[C@H](CC[C@@]3(C)[C@@]2(O)CC[C@H]2Cc4c([nH]c5ccccc45)[C@@]23C)O[C@@H]1C(C)(C)O` was tested, and the Potency was “inactive”. With `Cc1cc(Cn2cnc3c2CC(C(=O)O)N(C(=O)C(c2ccccc2)c2ccccc2)C3)ccc1N(C)C` (configuration not stated) the Potency was “inactive”.
